Assay results published in PubChem BioAssay (NCI).
This is part of a sample that, as a whole, favours compounds with a hit. Of some 83,000 tested, about 20% had one in any assay.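 Negative percent growth values reflect cell death: -40 means 40% of the cells present at the start died, and -100 means all died.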 A number with no mark means an inactive call. Active and inactive are the calls of the source. Rule for the calls: active = growth percent below 10; inactive = the rest.

tested on: SF-295 CNS; experiment: NCI-60 one-dose screen, 48 h (100 = growth as untreated, 0 = no growth, -100 = all killed); conditions: 10 µM unless noted

Row | SMILES | growth
1 | COc1ccc(Nc2ncccc2NC(=O)c2cn(Cc3cccc(Oc4ccccc4)c3)nn2)cc1 | 92.8%
2 | O=C1NC(=O)[C@@H](c2cn3c4c(cccc24)CCC3)[C@@H]1c1c[nH]c2ccccc12 | 19.2%
3 | Cc1cc(-c2cc(O)ccc2Cl)cc2nnc(Nc3ccc(OCCN4CCCC4)cc3)nc12 | -76.3% (active)
4 | C=CCN(/C=C1/C(=O)O[C@H](COC)[C@@]2(C)C1=C(O)C(=O)C1=C2[C@H](OC(C)=O)C[C@]2(C)C(=O)CC[C@@H]12)CC=C | 5.72% (active)
5 | CNC(=O)c1nn(C)c2c1C(C)(C)Cc1cnc(Nc3ccc(N4CCN(C)CC4)cc3)nc1-2 | 15.3%
6 | CC(C)Nc1cc(-c2c[nH]c(C(=O)N[C@H](CO)c3cccc(Cl)c3)c2)c(Cl)cn1 | 45.6%
7 | COc1ccc(Cc2cc(-c3ccccc3C)n[nH]c2=O)cc1 | 116%
8 | CC(C)[C@@H]1CC[C@@H]2[C@@H]1[C@H](OC(=O)/C=C/c1ccccc1)[C@]1(C(C)C)C[C@@H](OC(=O)CO)[C@@]2(C)O1 | 92.2%
9 | Cc1ncc(-c2ccnc(Nc3ccc(S(C)(=O)=O)cc3)n2)n1C(C)C | -0.591% (active)
10 | C/C=C/C=N/NC(=S)Nc1ccccc1 | 98.9%
11 | Cc1nn(-c2ccccc2)c2c1N=c1s/c(=C\c3cn(-c4ccccc4)nc3-c3ccc(Cl)cc3)c(=O)n1C(C)N2 (stereo unspecified) | 116%
12 | COc1cc2c(cc1OCCCN1Cc3ccc(OCCCCC(=O)N4CCC(CCN5CCCC5)CC4)cc3C1)N=C(N)C21CCCC1 | 101%

tested on: SF-539 CNS; experiment: as above; conditions: 10 µM unless noted

Row | SMILES | growth
13 | COc1cccc2cc(-c3nc(C4CCC(C(=O)O)CC4)n4ncnc(N)c34)[nH]c12 (stereo unspecified) | -25.6% (active)
14 | CNC(=O)c1cc(Oc2ccc3nc(NC(=O)Nc4ccc(Cl)c(C(F)(F)F)c4)sc3c2)ccn1 | -2.86% (active)
15 | C[C@@H](Oc1cc(-n2cnc3ccc(CN4CCN(C)CC4)cc32)sc1C(N)=O)c1ccccc1C(F)(F)F | -22.1% (active)
16 | Oc1ccc(C(c2ccc(O)cc2)C(Cl)(Cl)Cl)cc1 | 99.9%
17 | C[C@H](NC(=O)c1c(N)nn2cccnc12)c1cc2cccc(C#Cc3cnn(C)c3)c2c(=O)n1-c1ccccc1 | 21.7%
18 | COc1cc(CCc2cc(NC(=O)c3ccc(N4C[C@@H](C)N[C@@H](C)C4)cc3)n[nH]2)cc(OC)c1 | 16.9%
19 | CNC(=O)CN1CCC(Oc2cc3c(Nc4cccc(Cl)c4F)ncnc3cc2OC)CC1 | 72.8%
20 | Cc1oc2c(C(=O)N/N=C\c3ccc(O)cc3O)c[nH]c2c1C | 9.86% (active)
21 | CCCCCc1ccc(C)cc1OC(=O)CCl | 112%
22 | COc1cc2ncnc(Oc3cccc(NC(=O)Nc4cc(C(C)(C)C(F)(F)F)on4)c3)c2cc1OC | 33%
23 | COc1cc(Nc2ncc3c(n2)-c2ccc(Cl)cc2C(c2c(F)cccc2OC)=NC3)ccc1C(=O)O | 56.6%
24 | CC[C@H](Nc1ncnc2nc[nH]c12)c1nc2cccc(F)c2c(=O)n1-c1ccccc1 | 102%
25 | CN1CCN(CCOc2cc(OC3CCOCC3)c3c(Nc4c(Cl)ccc5c4OCO5)ncnc3c2)CC1 | 60%
26 | Nc1nc(Nc2ccccc2)c(C=Nc2ccccc2)c(=O)[nH]1 | 85.5%
27 | CNC(=O)c1cc(Oc2cccc3nc(Nc4ccc(Oc5ccccc5)cc4)ccc23)ccn1 | 90.8%
28 | CN1CC[C@@H](c2c(O)cc(O)c3c(=O)cc(-c4ccccc4Cl)oc23)[C@@H]1CO | -33.3% (active)
29 | Cc1[nH]n(C(N)=S)c(=O)c1N=Nc1ccc(S(=O)(=O)Nc2ccncn2)cc1 | 99.2%
30 | COCCN1CCN(Cc2ccc(-c3n[nH]c4c3C(=O)c3c(NC(=O)NN5CCOCC5)cccc3-4)cc2)CC1 | -86.2% (active)
31 | CN(c1ncccc1CNc1nc(Nc2ccc3c(c2)CC(=O)N3)ncc1C(F)(F)F)S(C)(=O)=O | -36% (active)
32 | COc1cc(N2CCC(N3CCN(C)CC3)CC2)ccc1Nc1ncnc(Nc2ccccc2S(=O)(=O)C(C)C)n1 | 100%

Row | SMILES | growth
33 | O=C(COc1ccc(/C=C2\Cc3ccc(Cl)cc3C2=O)cc1)Nc1nccs1 | 96.8%
34 | O=C(c1ccc(/C=C/c2n[nH]c3ccccc23)cc1)N1CCNCC1 | -12% (active)
35 | O=C(O)C1(Cc2cccc(Nc3nccs3)n2)CCC(Oc2cccc(Cl)c2F)CC1 (stereo unspecified) | 89.2%
36 | Cc1cc(O)cc(-c2c(-c3ccnc(-c4cccnc4)c3)cnn2C)c1 | 42.7%
37 | Cc1c(CN2CCN(C(=O)[C@H](C)O)CC2)sc2c(N3CCOCC3)nc(-c3cnc(N)nc3)nc12 | -47.5% (active)
38 | CN1CCN(c2ccc(C(=O)Nc3n[nH]c4ccc(Cc5cc(F)cc(F)c5)cc34)c(NC3CCOCC3)c2)CC1 | -92.4% (active)
39 | C#Cc1cccc(Nc2ncnc3cc(OCCOC)c(OCCOC)cc23)c1 | 81.1%
40 | COc1ccc(Nc2ncccc2NC(=O)c2cn(Cc3cccc(Oc4ccccc4)c3)nn2)cc1 | 95.1%
41 | O=C1NC(=O)[C@@H](c2cn3c4c(cccc24)CCC3)[C@@H]1c1c[nH]c2ccccc12 | -17.3% (active)
42 | Cc1cc(-c2cc(O)ccc2Cl)cc2nnc(Nc3ccc(OCCN4CCCC4)cc3)nc12 | -86.8% (active)
43 | C=CCN(/C=C1/C(=O)O[C@H](COC)[C@@]2(C)C1=C(O)C(=O)C1=C2[C@H](OC(C)=O)C[C@]2(C)C(=O)CC[C@@H]12)CC=C | -19.1% (active)
44 | CNC(=O)c1nn(C)c2c1C(C)(C)Cc1cnc(Nc3ccc(N4CCN(C)CC4)cc3)nc1-2 | -28.6% (active)
45 | CC(C)Nc1cc(-c2c[nH]c(C(=O)N[C@H](CO)c3cccc(Cl)c3)c2)c(Cl)cn1 | 45.2%
46 | COc1ccc(Cc2cc(-c3ccccc3C)n[nH]c2=O)cc1 | 97.8%
47 | CC(C)[C@@H]1CC[C@@H]2[C@@H]1[C@H](OC(=O)/C=C/c1ccccc1)[C@]1(C(C)C)C[C@@H](OC(=O)CO)[C@@]2(C)O1 | 97.1%
48 | Cc1ncc(-c2ccnc(Nc3ccc(S(C)(=O)=O)cc3)n2)n1C(C)C | -65.4% (active)
49 | C/C=C/C=N/NC(=S)Nc1ccccc1 | 89.5%
50 | Cc1nn(-c2ccccc2)c2c1N=c1s/c(=C\c3cn(-c4ccccc4)nc3-c3ccc(Cl)cc3)c(=O)n1C(C)N2 (stereo unspecified) | 85.6%
51 | COc1cc2c(cc1OCCCN1Cc3ccc(OCCCCC(=O)N4CCC(CCN5CCCC5)CC4)cc3C1)N=C(N)C21CCCC1 | 54.7%
